Consider 10 compounds from PubChem BioAssay (NCI).

Experiment [1] is described as follows: NCI Yeast Anticancer Drug Screen. Data for the rad50 strain (AID 155).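 Note: 0% = growth of vehicle-only cultures of the same strain.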 The settings on record: S. cerevisiae rad50 strain growth inhibition, active compounds read high. The essentials:
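Vehicle-treated cultures provide the reference for the growth inhibition reported for compound-exposed, repair-deficient yeast.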

Experiment [2] is described as follows: NCI Yeast Anticancer Drug Screen. Data for the mec2-1 strain (AID 157). The settings on record: S. cerevisiae mec2-1 strain, active compounds read high. The essentials:
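Readout is yeast growth inhibition, normalised to vehicle-treated controls, in the mec2-1 strain exposed to compound.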

Experiment [3] can be described thus: NCI Yeast Anticancer Drug Screen. Data for the sgs1 mgt1 strain (AID 161).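 Note: 0% = growth of cultures given vehicle only.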 The settings on record: S. cerevisiae sgs1 mgt1 strain, active compounds read high. The essentials:
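This yeast growth screen uses a strain with defined DNA-repair lesions; compound-treated growth is compared with vehicle-treated growth.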

Experiment [4] is described as follows: NCI Yeast Anticancer Drug Screen. Data for the cln2 rad14 strain (AID 165).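 Note: 0% = growth equal to vehicle treated cultures.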 The settings on record: S. cerevisiae cln2 rad14 strain, active compounds read high. Put shortly: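 Relative to vehicle controls, growth inhibition of compound-treated cln2 rad14 yeast was recorded.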
The nature of experiment [5]: NCI Yeast Anticancer Drug Screen. Data for the bub3 strain (AID 167). The settings on record: S. cerevisiae bub3 mutant strain, active compounds read high. Put shortly: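 Mutant yeast screening strain plus compound; vehicle-treated cultures serve as the 0% inhibition reference.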
The nature of experiment [6]: NCI Yeast Anticancer Drug Screen. Data for the mlh1 rad18 strain (AID 175). The settings on record: S. cerevisiae mlh1 rad18 strain growth inhibition, active compounds read high. The essentials:
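Test agents were incubated with a yeast strain of defined genotype (DNA damage repair defect). Inhibition of growth was derived by comparison with vehicle-exposed cultures.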

Setting [7] is: at 5.0 µM (retest, dose inferred, filed as 0.5).
Setting [8] is: at 50.0 µM (retest, dose inferred, filed as 5.0).

This is part of a sample that, as a whole, favours compounds with a hit. Of some 79,000 tested, about 15% had one in any assay. Unmarked numbers belong to inactive results. Active and inactive are the calls of the source. Cut-off read from the data, not from the text of the source: active = growth inhibition above about 70%; inactive = the rest.

On to `c1ccc2cc3c(ccc4cccc[n+]43)cc2c1`, for which the growth inhibition in experiment [1] (setting [7]) was 17%; in experiment [1] (setting [8]), 28%; in experiment [1] (at 50.0 µM), 34.3%; in experiment [2] (setting [7]), 20%; in experiment [2] (setting [8]), 52%; in experiment [2] (at 50.0 µM) it was 18%. Besides, the growth inhibition is 23% in experiment [3] (setting [7]); 53% in experiment [3] (setting [8]); 35.6% in experiment [3] (at 50.0 µM); 30% in experiment [4] (setting [7]); 29% in experiment [4] (setting [8]); 71.5% (active) in experiment [4] (at 50.0 µM). Also, the growth inhibition in experiment [5] (setting [7]) is -4%; in experiment [5] (setting [8]), 8%; in experiment [5] (at 50.0 µM), 27.7%; in experiment [6] (setting [7]) it was 10%; in experiment [6] (setting [8]) it was 45%; in experiment [6] (at 50.0 µM) it was 29.9%.

Consider `COc1ccc2nc3cc(Cl)ccc3c(Nc3ccc(S(N)(=O)=O)cc3)c2c1`, for which the growth inhibition was 0% in experiment [1] (setting [7]); 17% in experiment [1] (setting [8]); 37.5% in experiment [1] (at 50.0 µM); 0% in experiment [2] (setting [7]); 9% in experiment [2] (setting [8]); -11.4% in experiment [2] (at 50.0 µM). In addition, the growth inhibition in experiment [3] (setting [7]) was 0%; in experiment [3] (setting [8]) it was 5%; in experiment [3] (at 50.0 µM) it was -6.05%; in experiment [4] (setting [7]), 9%; in experiment [4] (setting [8]), 3%; in experiment [4] (at 50.0 µM) it was -8.25%. Also, the growth inhibition in experiment [5] (setting [7]) is -1%; in experiment [5] (setting [8]) it was 2%; in experiment [5] (at 50.0 µM), -11.4%; in experiment [6] (setting [7]), 1%; in experiment [6] (setting [8]), 2%; in experiment [6] (at 50.0 µM) it was -6.5%.

On to `C1Cc2c3c4c(c5c2C(C1)CCC5)CCCC4CCC3`, for which the growth inhibition in experiment [1] (setting [7]) is -5%; in experiment [1] (setting [8]), 8%; in experiment [1] (at 50.0 µM) it was -11.5%; in experiment [2] (setting [7]), 1%; in experiment [2] (setting [8]) it was 17%; in experiment [2] (at 50.0 µM) it was 10.3%. Besides, the growth inhibition in experiment [3] (setting [7]) was -1%; in experiment [3] (setting [8]), 13%; in experiment [3] (at 50.0 µM) it was 0%; in experiment [4] (setting [7]), 3%; in experiment [4] (setting [8]) it was -1%; in experiment [4] (at 50.0 µM), 34.2%. Besides, the growth inhibition in experiment [5] (setting [7]) was 15%; in experiment [5] (setting [8]), 8%; in experiment [5] (at 50.0 µM) it was -0.85%; in experiment [6] (setting [7]), -1%; in experiment [6] (setting [8]) it was 10%; in experiment [6] (at 50.0 µM) it was -2.25%.

As for `CNc1ccc2c(c1)Cc1ccccc1-2`, the growth inhibition in experiment [1] (setting [7]) is 36%; in experiment [1] (setting [8]), 92% (active); in experiment [1] (at 50.0 µM), 97.3% (active); in experiment [2] (setting [7]), 3%; in experiment [2] (setting [8]), 64%; in experiment [2] (at 50.0 µM), 91.8% (active). Moreover, the growth inhibition is 56% in experiment [3] (setting [7]); 86% (active) in experiment [3] (setting [8]); 96.9% (active) in experiment [3] (at 50.0 µM); 2% in experiment [4] (setting [7]); 79% (active) in experiment [4] (setting [8]); 92.8% (active) in experiment [4] (at 50.0 µM). The growth inhibition in experiment [5] (setting [7]) was -7%; in experiment [5] (setting [8]) it was 45%; in experiment [5] (at 50.0 µM), 77.2% (active); in experiment [6] (setting [7]), 26%; in experiment [6] (setting [8]) it was 92% (active); in experiment [6] (at 50.0 µM), 97.2% (active).

Regarding `COc1ccc(C(c2ccc(C(C)C)cc(OC)c2=O)c2ccc(C(C)C)cc(OC)c2=O)cc1`, the growth inhibition is 7% in experiment [1] (setting [7]); 54% in experiment [1] (setting [8]); 22.4% in experiment [1] (at 50.0 µM); -1% in experiment [2] (setting [7]); 39% in experiment [2] (setting [8]); 42.2% in experiment [2] (at 50.0 µM). Further, the growth inhibition in experiment [3] (setting [7]) was 6%; in experiment [3] (setting [8]), 61%; in experiment [3] (at 50.0 µM), 13.2%; in experiment [4] (setting [7]), -2%; in experiment [4] (setting [8]), 37%; in experiment [4] (at 50.0 µM) it was 10.2%. Also, the growth inhibition was 0% in experiment [5] (setting [7]); 16% in experiment [5] (setting [8]); 9% in experiment [5] (at 50.0 µM); -4% in experiment [6] (setting [7]); 41% in experiment [6] (setting [8]); 29.2% in experiment [6] (at 50.0 µM).

As to `CC(=O)N(C)C1=C(Sc2ccc(C)cc2)C(=O)c2ccccc2C1=O`, the growth inhibition was 95% (active) in experiment [1] (setting [7]); 99% (active) in experiment [1] (setting [8]); 99.5% (active) in experiment [1] (at 50.0 µM); 97% (active) in experiment [2] (setting [7]); 100% (active) in experiment [2] (setting [8]); 99.7% (active) in experiment [2] (at 50.0 µM). For the same compound, the growth inhibition in experiment [3] (setting [7]) was 93% (active); in experiment [3] (setting [8]), 100% (active); in experiment [3] (at 50.0 µM) it was 99.8% (active); in experiment [4] (setting [7]), 83% (active); in experiment [4] (setting [8]), 99% (active); in experiment [4] (at 50.0 µM), 99.5% (active). Further, the growth inhibition in experiment [5] (setting [7]) was 99% (active); in experiment [5] (setting [8]), 99% (active); in experiment [5] (at 50.0 µM), 99.6% (active); in experiment [6] (setting [7]), 95% (active); in experiment [6] (setting [8]) it was 99% (active); in experiment [6] (at 50.0 µM), 99.7% (active).

As to `COC(=O)c1cccc2cccc(C(=O)Nc3ccc(C)cc3C)c12`, the growth inhibition was 74% (active) in experiment [1] (setting [7]); 99% (active) in experiment [1] (setting [8]); 86.2% (active) in experiment [1] (at 50.0 µM); 79% (active) in experiment [2] (setting [7]); 99% (active) in experiment [2] (setting [8]); 91.9% (active) in experiment [2] (at 50.0 µM). Moreover, the growth inhibition in experiment [3] (setting [7]) was 60%; in experiment [3] (setting [8]), 99% (active); in experiment [3] (at 50.0 µM) it was 83.2% (active); in experiment [4] (setting [7]) it was 33%; in experiment [4] (setting [8]) it was 99% (active); in experiment [4] (at 50.0 µM) it was 87.7% (active). In addition, the growth inhibition is 76% (active) in experiment [5] (setting [7]); 92% (active) in experiment [5] (setting [8]); 90.5% (active) in experiment [5] (at 50.0 µM); 90% (active) in experiment [6] (setting [7]); 99% (active) in experiment [6] (setting [8]); 89.7% (active) in experiment [6] (at 50.0 µM).

Take `COC1C(N)C(OC2C(Oc3cccc4c(O)c5c(=O)oc6ccc(C)c7c(=O)oc(c34)c5c67)OC(C)C(O)C2(C)O)OC(C)C1O` (stereo not given): the growth inhibition in experiment [1] (setting [7]) was 12%; in experiment [1] (setting [8]), 48%; in experiment [1] (at 50.0 µM), 26.8%; in experiment [2] (setting [7]), -6%; in experiment [2] (setting [8]), 8%; in experiment [2] (at 50.0 µM), 20.3%. Also, the growth inhibition was 29% in experiment [3] (setting [7]); 32% in experiment [3] (setting [8]); 23.1% in experiment [3] (at 50.0 µM); 8% in experiment [4] (setting [7]); 36% in experiment [4] (setting [8]); 32% in experiment [4] (at 50.0 µM). For the same compound, the growth inhibition in experiment [5] (setting [7]) is 19%; in experiment [5] (setting [8]), 30%; in experiment [5] (at 50.0 µM), 19.4%; in experiment [6] (setting [7]), 11%; in experiment [6] (setting [8]), 15%; in experiment [6] (at 50.0 µM), 60.4%.

`Nc1ccc(Cl)c2cccnc12`: the growth inhibition is 11% in experiment [1] (setting [7]); 92% (active) in experiment [1] (setting [8]); 97.5% (active) in experiment [1] (at 50.0 µM); 4% in experiment [2] (setting [7]); 94% (active) in experiment [2] (setting [8]); 35.5% in experiment [2] (at 50.0 µM). The growth inhibition in experiment [3] (setting [7]) is 5%; in experiment [3] (setting [8]), 89% (active); in experiment [3] (at 50.0 µM), 86.7% (active); in experiment [4] (setting [7]), 0%; in experiment [4] (setting [8]), 46%; in experiment [4] (at 50.0 µM), 87.2% (active). In addition, the growth inhibition in experiment [5] (setting [7]) was 0%; in experiment [5] (setting [8]), 90% (active); in experiment [5] (at 50.0 µM), 15.2%; in experiment [6] (setting [7]) it was 7%; in experiment [6] (setting [8]) it was 94% (active); in experiment [6] (at 50.0 µM), 91.9% (active).

Consider `Cc1ccccc1CN(C)CCO`, for which the growth inhibition is 0% in experiment [1] (setting [7]); -8% in experiment [1] (setting [8]); 65.7% in experiment [1] (at 50.0 µM); -1% in experiment [2] (setting [7]); 2% in experiment [2] (setting [8]); 17.3% in experiment [2] (at 50.0 µM). Moreover, the growth inhibition is 2% in experiment [3] (setting [7]); 13% in experiment [3] (setting [8]); 14.1% in experiment [3] (at 50.0 µM); -8% in experiment [4] (setting [7]); -1% in experiment [4] (setting [8]); 56.8% in experiment [4] (at 50.0 µM). The growth inhibition in experiment [5] (setting [7]) was -5%; in experiment [5] (setting [8]) it was -5%; in experiment [5] (at 50.0 µM), 13.6%; in experiment [6] (setting [7]), -5%; in experiment [6] (setting [8]), -6%; in experiment [6] (at 50.0 µM), 13.8%.
